# Measurements from the supplement of paper PMC3724861.
# The entries come from a sample that favours hits as a whole. How many sequences the whole screen found active is unknown. Unmarked numbers belong to inactive results.
# Test system: T1, Caupolican (Caup) homeodomain DNA-binding domain
# T1 sequence: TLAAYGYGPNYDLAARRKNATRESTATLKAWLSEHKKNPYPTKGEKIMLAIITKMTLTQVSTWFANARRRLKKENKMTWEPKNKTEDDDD
# Assay: PBM E-score (8-mer, recovered from the published 9-mer minima) (E-score (dimensionless, -0.5 to 0.5)); Drosophila protein; higher = stronger relative binding preference, active = 0.31 or more
# How it was run: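 Caup's homeodomain DNA-binding domain (residues 214-303) was made by in vitro transcription and translation and applied at 100 nM to custom-designed protein binding microarrays. Each value is an enrichment score that gives relative binding preference for a short DNA word, with higher meaning stronger. The 8-mer values were recovered from published 9-mer scores, each of which was the minimum of its two constituent 8-mer scores. A cutoff of 0.31 marks candidate sites.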
row,Sequence,PBM E-score
1,AACGTGTG,0.111
2,ATACAATA,0.26
3,CAGCCTCC,-0.292
4,CCAACACG,0.237
5,GCATGTTA,0.397 (active)
6,ACTGTACA,0.257
7,CCTATGTC,0.176
8,ACAAACAC,0.301
9,ACCATGGA,0.0206
10,CGGTGAAA,-0.001
11,CTATTCCA,0.057
12,CGTACTAG,0.107
13,CACACGGG,-0.0095
14,CTATGTTA,0.294
15,GTGTTTTA,0.213
16,GATCGGAA,0.052
17,AGCCAGGG,-0.276
18,ACATGCAC,0.393 (active)
19,ACGTGTTG,0.347 (active)
20,ATATTACG,0.16
21,GGCGAGTA,-0.0986
22,AGCATGGG,-0.0663
23,GTTGTACA,0.388 (active)
24,GAGTAACA,0.206

row,Sequence,PBM E-score
1,CTGTCAAG,-0.017
2,ATGCAATA,0.197
3,CCTACATC,0.144
4,AGCAACAC,0.186
5,CTTGTCCA,0.287
6,CAAAGTTC,-0.0431
7,CATGTAGG,0.356 (active)
8,ATGCCTCA,-0.045
9,AAACTACC,0.168
10,CCGTAACG,-0.1
11,AATGCACT,0.108
12,TTACATAA,0.339 (active)
13,CGATATTA,0.219
14,GTAGTAGA,0.0981
15,CTGTTTTA,0.107
16,AGTTAACA,0.265
17,AGGACCTG,-0.102
18,AACATATC,0.303
19,ATACATCA,0.334 (active)
20,ACCGTGCA,0.00395
21,AATCGTGT,0.324 (active)
22,GCAACATA,0.204
23,CATGACAC,0.363 (active)
24,ACAAGTAT,0.314 (active)

row,Sequence,PBM E-score
1,ATTTGACC,-0.0206
2,ATATATCG,0.0746
3,GCATGGAA,-0.00398
4,CCACAGCC,-0.141
5,AAACTACT,0.236
6,GCCACCAC,-0.199
7,CCCCTCGC,-0.261
8,GTTGTAGA,0.291
9,ATTGTAAA,0.246
10,GAATGTCA,0.169
11,ATTTCCTG,0.0432
12,GTCGCCAA,-0.0201
13,ACTCAAGA,-0.0159
14,CCTTGTCA,0.342 (active)
15,ATATGTCC,0.261
16,AGTGTCAC,0.13
17,ACAGTAAA,0.124
18,CACGAACA,0.27
19,AGGCGTCG,-0.157
20,AACATGTA,≥ 0.48 (active)
21,CCAAACGG,-0.223
22,CAAGGCGA,-0.0101
23,ACGTAAGG,-0.042
24,CCCTGTAC,0.158

row,Sequence,PBM E-score
1,CTTGTACA,0.44 (active)
2,GCTTCTGA,-0.0992
3,ACATTACA,≥ 0.37 (active)
4,ATACACGA,0.33 (active)
5,AATGTACA,0.407 (active)
6,CTGGTAAG,-0.00689
7,ATCACATG,0.286
8,AATATGTA,0.328 (active)
9,ACAAACAA,0.317 (active)
10,GCGGTACA,0.173
11,CTGTTATA,0.187
12,CTATTGAA,0.0499
13,ATTTGGAC,0.134
14,CGTATCAA,0.0341
15,GATCTACA,0.145
16,ATAACAAT,0.254
17,GATACACA,0.241
18,CGTAGGTC,-0.0431
19,AGCGCGGC,-0.184
20,ATGTCAAC,0.324 (active)
21,CGTCTTGA,-0.0138
22,ACTTACAG,0.187
23,CTCGTACC,0.0909
24,GCTGTACC,0.0813

row,Sequence,PBM E-score
1,CAACGTGA,0.0867
2,GAGATAGC,-0.0575
3,ACAAGCAT,0.377 (active)
4,CCATGTGC,-0.0035
5,ATCTGTGC,0.0661
6,GACATCGA,0.24
7,AGACATAA,0.217
8,AGATGTTC,0.286
9,AGACTGCG,-0.129
10,GACAACAA,0.342 (active)
11,ATGACAAT,0.274
12,TAACACCA,0.247
13,ATATAACA,0.372 (active)
14,TAAGTAAA,0.0166
15,TACAAGGA,0.352 (active)
16,GTACATCA,0.383 (active)
17,AACACGAA,0.293
18,CATCCCGC,-0.146
19,CCATGATA,0.0656
20,CAGATGCG,-0.00655
